These results are taken from PubChem BioAssay (NCI).

This is part of a sample that, as a whole, favours compounds with a hit. Of some 79,000 tested, about 15% had one in any assay. Unmarked numbers belong to inactive results. The source made the active and inactive calls. No stated cut-off is given here; in the data, active means growth inhibition above about 70%; inactive means the rest.

Experiment [1] in a line: NCI Yeast Anticancer Drug Screen. Data for the rad50 strain (AID 155).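 Further: 0% = growth of vehicle-only cultures of the same strain.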 The following applies: S. cerevisiae rad50 strain growth inhibition, active compounds read high. An outline of the steps:
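Readout: growth inhibition relative to vehicle-treated cultures. Compound exposure was carried out in a genetically defined yeast strain deficient in DNA damage repair.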

Experiment [2] is described as follows: NCI Yeast Anticancer Drug Screen. Data for the mec2-1 strain (AID 157). The following applies: S. cerevisiae mec2-1 strain, active compounds read high. The gist of the method:
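Strain: mec2-1 (DNA repair/cell cycle alteration). Compound exposure, then growth measured; inhibition expressed relative to vehicle.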

Experiment [3] can be described thus: NCI Yeast Anticancer Drug Screen. Data for the sgs1 mgt1 strain (AID 161).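 Further: 0% = growth of cultures given vehicle only.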 As to conditions: S. cerevisiae sgs1 mgt1 strain, active compounds read high. An outline of the steps:
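Read-out: growth inhibition vs vehicle controls. Cells: mutant yeast strain deficient in DNA damage repair.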

A short description of experiment [4]: NCI Yeast Anticancer Drug Screen. Data for the cln2 rad14 strain (AID 165).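 Further: 0% = growth equal to vehicle treated cultures.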 As to conditions: S. cerevisiae cln2 rad14 strain, active compounds read high. An outline of the steps:
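Compounds are applied to the cln2 rad14 yeast strain, and growth is then compared with that of vehicle-treated cultures to give inhibition.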

Experiment [5] is described as follows: NCI Yeast Anticancer Drug Screen. Data for the bub3 strain (AID 167). As to conditions: S. cerevisiae bub3 mutant strain, active compounds read high. The gist of the method: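 Readout: yeast growth inhibition, expressed relative to vehicle-only wells. The test organism is a mutant strain from a panel with lesions in DNA repair or checkpoint genes.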
A short description of experiment [6]: NCI Yeast Anticancer Drug Screen. Data for the mlh1 rad18 strain (AID 175). The following applies: S. cerevisiae mlh1 rad18 strain growth inhibition, active compounds read high. An outline of the steps:
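Read-out is yeast growth inhibition, calculated against vehicle-only controls. The compound was applied to a strain engineered with DNA damage repair alterations.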

[7] abbreviates: at 5.0 µM (retest, dose inferred, filed as 0.5).
Where [8] appears, read: at 50.0 µM (retest, dose inferred, filed as 5.0).

As to `C/C(=N\N=C(/[Se])N1CC2CCC(CC2)C1)c1ccccn1`, the growth inhibition in experiment [1] (setting [7]) was 62%; in experiment [1] (setting [8]), 79% (active); in experiment [1] (at 50.0 µM) it was 87.5% (active); in experiment [2] (setting [7]) it was 40%; in experiment [2] (setting [8]), 80% (active); in experiment [2] (at 50.0 µM), 90.2% (active). Besides, the growth inhibition in experiment [3] (setting [7]) is 53%; in experiment [3] (setting [8]), 73% (active); in experiment [3] (at 50.0 µM), 89.5% (active); in experiment [4] (setting [7]), 32%; in experiment [4] (setting [8]), 65%; in experiment [4] (at 50.0 µM) it was 85.2% (active). In addition, the growth inhibition in experiment [5] (setting [7]) is 51%; in experiment [5] (setting [8]) it was 81% (active); in experiment [5] (at 50.0 µM), 90.3% (active); in experiment [6] (setting [7]), 64%; in experiment [6] (setting [8]), 84% (active).

`O=c1ssc(Cl)c1Cl`: the growth inhibition in experiment [1] (setting [7]) is 97% (active); in experiment [1] (setting [8]), 98% (active); in experiment [1] (at 50.0 µM), 86.5% (active); in experiment [2] (setting [7]) it was 96% (active); in experiment [2] (setting [8]) it was 100% (active); in experiment [2] (at 50.0 µM), 89.2% (active). In addition, the growth inhibition is 100% (active) in experiment [3] (setting [7]); 100% (active) in experiment [3] (setting [8]); 89.7% (active) in experiment [3] (at 50.0 µM); 93% (active) in experiment [4] (setting [7]); 98% (active) in experiment [4] (setting [8]); 89.1% (active) in experiment [4] (at 50.0 µM). Further, the growth inhibition was 99% (active) in experiment [5] (setting [7]); 100% (active) in experiment [5] (setting [8]); 87.6% (active) in experiment [5] (at 50.0 µM); 97% (active) in experiment [6] (setting [7]); 98% (active) in experiment [6] (setting [8]).

On to `N=P(c1ccccc1)(c1ccccc1)c1ccccc1` (tested in a mixture with another compound), for which the growth inhibition in experiment [1] (setting [7]) was 10%; in experiment [1] (setting [8]) it was 32%; in experiment [1] (at 50.0 µM), 62.2%; in experiment [2] (setting [7]), 6%; in experiment [2] (setting [8]), 25%; in experiment [2] (at 50.0 µM) it was 17.3%. For the same molecule, the growth inhibition in experiment [3] (setting [7]) is 14%; in experiment [3] (setting [8]), 32%; in experiment [3] (at 50.0 µM) it was 44.1%; in experiment [4] (setting [7]) it was -3%; in experiment [4] (setting [8]) it was 10%; in experiment [4] (at 50.0 µM), 25.4%. In addition, the growth inhibition in experiment [5] (setting [7]) was -1%; in experiment [5] (setting [8]) it was 29%; in experiment [5] (at 50.0 µM), 19.1%.

Consider `Br[C](Br)(Br)[Hg][c]1ccccc1`, for which the growth inhibition in experiment [1] (setting [7]) was 99% (active); in experiment [1] (setting [8]), 98% (active); in experiment [1] (at 50.0 µM), 87.3% (active); in experiment [2] (setting [7]) it was 100% (active); in experiment [2] (setting [8]) it was 99% (active); in experiment [2] (at 50.0 µM), 89.8% (active). Moreover, the growth inhibition in experiment [3] (setting [7]) is 100% (active); in experiment [3] (setting [8]) it was 99% (active); in experiment [3] (at 50.0 µM), 90% (active); in experiment [4] (setting [7]), 99% (active); in experiment [4] (setting [8]), 98% (active); in experiment [4] (at 50.0 µM) it was 89.3% (active). Moreover, the growth inhibition in experiment [5] (setting [7]) was 100% (active); in experiment [5] (setting [8]), 99% (active); in experiment [5] (at 50.0 µM), 89.1% (active); in experiment [6] (setting [7]), 99% (active); in experiment [6] (setting [8]), 98% (active).

Take `O=C(c1ccccc1)C1CCCN(CCc2ccccc2)C1` (stereo not drawn): the growth inhibition in experiment [1] (setting [7]) was 54%; in experiment [1] (setting [8]), 64%; in experiment [1] (at 50.0 µM), 57.3%; in experiment [2] (setting [7]), 31%; in experiment [2] (setting [8]), 70% (active); in experiment [2] (at 50.0 µM), 55.7%. Also, the growth inhibition is 54% in experiment [3] (setting [7]); 63% in experiment [3] (setting [8]); 73.3% (active) in experiment [3] (at 50.0 µM); 48% in experiment [4] (setting [7]); 62% in experiment [4] (setting [8]); 82% (active) in experiment [4] (at 50.0 µM). In addition, the growth inhibition in experiment [5] (setting [7]) was 43%; in experiment [5] (setting [8]), 56%; in experiment [5] (at 50.0 µM), 84.2% (active); in experiment [6] (setting [7]), 56%; in experiment [6] (setting [8]), 67%; in experiment [6] (at 50.0 µM) it was 67.7%.

As for `O=C1C(=O)c2ccccc2-c2ccccc21.O=C1C(=O)c2ccccc2-c2ccccc21.[Hg]`, the growth inhibition in experiment [1] (setting [7]) is 100% (active); in experiment [1] (setting [8]), 96% (active); in experiment [1] (at 50.0 µM), 12.2%; in experiment [2] (setting [7]), 100% (active); in experiment [2] (setting [8]) it was 97% (active); in experiment [2] (at 50.0 µM) it was -7.3%. Moreover, the growth inhibition in experiment [3] (setting [7]) is 100% (active); in experiment [3] (setting [8]), 96% (active); in experiment [3] (at 50.0 µM) it was -6.8%; in experiment [4] (setting [7]) it was 100% (active); in experiment [4] (setting [8]), 97% (active); in experiment [4] (at 50.0 µM), 29.8%. The growth inhibition in experiment [5] (setting [7]) was 100% (active); in experiment [5] (setting [8]) it was 96% (active); in experiment [5] (at 50.0 µM), -13.8%; in experiment [6] (setting [7]) it was 98% (active); in experiment [6] (setting [8]) it was 93% (active); in experiment [6] (at 50.0 µM), 12.3%.

Take `Clc1c(CI)ccc(CI)c1Cl`: the growth inhibition is 22% in experiment [1] (setting [7]); 79% (active) in experiment [1] (setting [8]); 98.7% (active) in experiment [1] (at 50.0 µM); 60% in experiment [2] (setting [7]); 90% (active) in experiment [2] (setting [8]); 97.2% (active) in experiment [2] (at 50.0 µM). Moreover, the growth inhibition in experiment [3] (setting [7]) is 17%; in experiment [3] (setting [8]) it was 74% (active); in experiment [3] (at 50.0 µM) it was 98.7% (active); in experiment [4] (setting [7]), 34%; in experiment [4] (setting [8]), 85% (active); in experiment [4] (at 50.0 µM), 54.3%. Moreover, the growth inhibition was 62% in experiment [5] (setting [7]); 89% (active) in experiment [5] (setting [8]); 87.2% (active) in experiment [5] (at 50.0 µM); 82% (active) in experiment [6] (setting [7]); 96% (active) in experiment [6] (setting [8]); 97.5% (active) in experiment [6] (at 50.0 µM).

For the molecule `CC(=O)[O][Hg][c]1c(C)c(C)c(C)c(C)c1C`, the growth inhibition in experiment [1] (setting [7]) was 98% (active); in experiment [1] (setting [8]), 97% (active); in experiment [1] (at 50.0 µM), 87.5% (active); in experiment [2] (setting [7]) it was 98% (active); in experiment [2] (setting [8]), 97% (active); in experiment [2] (at 50.0 µM), 90.1% (active). For the same molecule, the growth inhibition in experiment [3] (setting [7]) was 99% (active); in experiment [3] (setting [8]) it was 98% (active); in experiment [3] (at 50.0 µM), 90.7% (active); in experiment [4] (setting [7]), 98% (active); in experiment [4] (setting [8]) it was 98% (active); in experiment [4] (at 50.0 µM) it was 89.8% (active). Also, the growth inhibition in experiment [5] (setting [7]) is 98% (active); in experiment [5] (setting [8]) it was 97% (active); in experiment [5] (at 50.0 µM), 88.5% (active); in experiment [6] (setting [7]), 98% (active); in experiment [6] (setting [8]) it was 96% (active).

As to `[Ni+2].[O-][Cl+3]([O-])([O-])O.c1ccc([PH+](CC[PH+](c2ccccc2)c2ccccc2)c2ccccc2)cc1.c1ccc([PH+](CC[PH+](c2ccccc2)c2ccccc2)c2ccccc2)cc1`, the growth inhibition in experiment [1] (setting [7]) is 4%; in experiment [1] (setting [8]) it was 13%; in experiment [1] (at 50.0 µM), 48.6%; in experiment [2] (setting [7]), -1%; in experiment [2] (setting [8]) it was 12%; in experiment [2] (at 50.0 µM), 41.8%. Besides, the growth inhibition in experiment [3] (setting [7]) is 1%; in experiment [3] (setting [8]), 32%; in experiment [3] (at 50.0 µM), 59.2%; in experiment [4] (setting [7]) it was 3%; in experiment [4] (setting [8]) it was -3%; in experiment [4] (at 50.0 µM) it was 9.05%. The growth inhibition was 4% in experiment [5] (setting [7]); 31% in experiment [5] (setting [8]); 43.9% in experiment [5] (at 50.0 µM); 3% in experiment [6] (setting [7]); 26% in experiment [6] (setting [8]); 72% (active) in experiment [6] (at 50.0 µM).

On to `O/N=C/c1ccc2c(c1)OCO2`, for which the growth inhibition in experiment [1] (setting [7]) is 91% (active); in experiment [1] (setting [8]), 99% (active); in experiment [1] (at 50.0 µM), -1.6%; in experiment [2] (setting [7]), 100% (active); in experiment [2] (setting [8]), 100% (active); in experiment [2] (at 50.0 µM), -1.95%. For the same molecule, the growth inhibition in experiment [3] (setting [7]) is 46%; in experiment [3] (setting [8]), 100% (active); in experiment [3] (at 50.0 µM), 38.3%; in experiment [4] (setting [7]), 35%; in experiment [4] (setting [8]) it was 99% (active); in experiment [4] (at 50.0 µM) it was -34.2%. For the same molecule, the growth inhibition is 98% (active) in experiment [5] (setting [7]); 99% (active) in experiment [5] (setting [8]); 4.25% in experiment [5] (at 50.0 µM); 99% (active) in experiment [6] (setting [7]); 99% (active) in experiment [6] (setting [8]); -14.1% in experiment [6] (at 50.0 µM).
